Measured values published in PubChem BioAssay (NCI).
This is part of a sample that, as a whole, favours compounds with a hit. Of some 79,000 tested, about 15% had one in any assay. Values without a mark were called inactive. The source made the active and inactive calls. Rule as the data show it: active = growth inhibition above about 70%; inactive = the rest.

Experiments:
[1] = NCI Yeast Anticancer Drug Screen. Data for the rad50 strain (AID 155);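 also: 0% = growth of vehicle-only cultures of the same strain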; details: S. cerevisiae rad50 strain growth inhibition, active compounds read high
Method in brief: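 Compounds were tested on a yeast strain with an engineered DNA damage repair alteration; the reported value is growth inhibition normalised to vehicle treatment.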

[2] = NCI Yeast Anticancer Drug Screen. Data for the mec2-1 strain (AID 157); details: S. cerevisiae mec2-1 strain, active compounds read high
Method in brief: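 Vehicle-treated cultures served as reference for growth inhibition of compound-exposed mec2-1 yeast.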

[3] = NCI Yeast Anticancer Drug Screen. Data for the sgs1 mgt1 strain (AID 161);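 also: 0% = growth of cultures given vehicle only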; details: S. cerevisiae sgs1 mgt1 strain, active compounds read high
Method in brief: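 Genetically altered yeast, compound exposure, growth inhibition relative to vehicle.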

[4] = NCI Yeast Anticancer Drug Screen. Data for the cln2 rad14 strain (AID 165);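 also: 0% = growth equal to vehicle treated cultures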; details: S. cerevisiae cln2 rad14 strain, active compounds read high
Method in brief: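 Each compound was tested on cln2 rad14 yeast. Inhibition of growth was calculated against vehicle-exposed controls.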

[5] = NCI Yeast Anticancer Drug Screen. Data for the bub3 strain (AID 167); details: S. cerevisiae bub3 mutant strain, active compounds read high
Method in brief: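 Growth of a checkpoint-deficient yeast mutant is measured after compound exposure. Values represent inhibition relative to vehicle.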

[6] = NCI Yeast Anticancer Drug Screen. Data for the mlh1 rad18 strain (AID 175); details: S. cerevisiae mlh1 rad18 strain growth inhibition, active compounds read high
Method in brief: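 Vehicle-treated cultures served as the reference for growth inhibition in a yeast strain carrying DNA damage repair alterations exposed to each compound.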

[7] = at 5.0 µM (retest, dose inferred, filed as 0.5)
[8] = at 50.0 µM (retest, dose inferred, filed as 5.0)

Row | SMILES | growth inhibition [1, 7] | growth inhibition [1, 8] | growth inhibition ([1]; at 50.0 µM) | growth inhibition [2, 7] | growth inhibition [2, 8] | growth inhibition ([2]; at 50.0 µM) | growth inhibition [3, 7] [%] | growth inhibition [3, 8] | growth inhibition ([3]; at 50.0 µM) | growth inhibition [4, 7] | growth inhibition [4, 8] | growth inhibition ([4]; at 50.0 µM) | growth inhibition [5, 7] | growth inhibition [5, 8] | growth inhibition ([5]; at 50.0 µM) | growth inhibition [6, 7] | growth inhibition [6, 8] | growth inhibition ([6]; at 50.0 µM)
1 | O=C1CCCc2cc3c(nc21)C(=O)CCC3 | -8% | -3% | 14.7% | -11% | 0% | 12.6% | 3 | 0% | 13.1% | -7% | 2% | 47.7% | -6% | 1% | 0.6% | 10% | -9% | 2.5%
2 | O/N=C/c1cc(Cl)cc(Cl)c1O | 96% (active) | 96% (active) | 97.7% (active) | 93% (active) | 89% (active) | 95.1% (active) | 53 | 47% | 98% (active) | 80% (active) | 94% (active) | 96.7% (active) | 85% (active) | 94% (active) | 73.5% (active) | 97% (active) | 95% (active) | 97.8% (active)
3 | N=C(N)c1ccc2oc3ccc(C(=N)N)cc3c(=O)c2c1 | 8% | 65% | 57.8% | 3% | 70% (active) | 29.9% | 21 | 76% (active) | 65.5% | 11% | 65% | 71.8% (active) | -4% | 76% (active) | 38% | 10% | 77% (active) | 73.4% (active)
4 | OC(c1cc2ccccc2o1)c1cc2ccccc2s1 (configuration not stated) | -4% | 95% (active) | 44.2% | -11% | 94% (active) | 75.2% (active) | 2 | 46% | 70.4% (active) | -12% | 97% (active) | 61.6% | -6% | 93% (active) | 78.7% (active) | 16% | 94% (active) | 43%
5 | O=[N+]([O-])c1ccc(Oc2c(Cl)cccc2Cl)cc1 | -7% | 9% | -12.9% | -13% | -5% | -11.7% | -6 | -33% | 5.4% | -9% | -1% | -44.1% | 14% | 19% | 75.5% (active) | -12% | 13% | 14.8%
6 | COCC1C(=O)c2cc3c(cc2C12C=CC1(C=C2)OCCO1)OCO3 (configuration not stated) | 36% | 7% | 86% (active) | 15% | -7% | 91.8% (active) | 35 | -2% | 92.8% (active) | 9% | 20% | 90.2% (active) | 40% | -7% | 91.1% (active) | 50% | -14% | 88.2% (active)
7 | CN(C)CC(C)(C)/C(=N\Nc1ccccc1)c1ccccc1 | 6% | 82% (active) | 5.6% | 3% | 86% (active) | -5.2% | 51 | 95% (active) | 4.55% | 25% | 62% | 38.9% | 30% | 93% (active) | 98% (active) | 22% | 80% (active) | 33%
8 | CCCC(=O)Oc1ccc(-c2ccccc2Br)cc1 | 4% | 67% | 92.5% (active) | 3% | 34% | 82.5% (active) | 10 | 44% | 93.5% (active) | 4% | 50% | 89.2% (active) | 18% | 74% (active) | 92.7% (active) | 2% | 31% | 88.1% (active)
9 | Nc1nc(N)c2cc(S(=O)c3ccc4ccccc4c3)ccc2n1 (configuration not stated) | 4% | 17% | 24.2% | 29% | 64% | 79.2% (active) | 2 | 9% | 19.5% | -1% | -18% | -42.4% | -21% | -19% | -13.9% | -4% | 3% | 13.5%
